From PubChem BioAssay AID2782 (National Center for Advancing Translational Sciences (NCATS), 2010)
Records with an inconclusive call do not appear. A number with no mark means an inactive call. Activity calls are given as the source filed them. The call rests on the fitted dose curve; in most records, active means well fitted inhibition curve with a large enough effect in the polarisation, with a control signal flat (not every such curve was filed as active); inconclusive means small, poorly fitted or top-dose-only effect, or effect the other way, or a change in a side signal; inactive means no such curve, though single readings can be large or run the other way; the % refers to the polarisation.

Assay: Confirmation of Inhibitors Targeting the Menin-MLL Interaction in MLL Related Leukemias: Competition With Texas Red Labeled MLL-derived Mutant Peptide
Settings: fluorescence polarization, Texas Red MLL peptide displacement; series mostly up to 94.6 µM; FP change, negative = inhibition: at the top concentration
How it was run: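 Hits from the primary screen were retested: compounds were incubated 1 hr at ambient with 200 nM menin, 50 nM Texas Red mutant peptide and 25 nM fluorescein wild-type peptide (Tris pH 7.5, BSA-supplemented buffer), then fluorescence polarization was read.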
On the % scale 0 is the no-effect control and ±100 the full control effect; potency means the concentration at half of the fitted maximal effect.

| SMILES | Potency | FP change, negative = inhibition |
| --- | --- | --- |
| CN(C)c1ccc(N=Nc2ccc(C(=O)O)cc2)cc1 | 141 µM (active) | – |
| COc1ccccc1NS(=O)(=O)c1cc(N2Cc3ccccc3C2=N)ccc1N1CCOCC1 | 50.1 µM (active) | – |
| CCc1nn(C)c2c(=O)c(=O)c2n(C)[nH]1 | – | -13% |
| Cc1cnc(NC(=O)C2C(=O)c3ccccc3S(=O)(=O)N2C)s1 (centres undefined) | – | 8.84% [at 288 µM] |
| CN1CCN(CC(=O)Nc2ccc(S(=O)(=O)N(C)C)cc2)CC1 | – | 0.151% |
| O=S(=O)(Nc1cccc(-c2cn3cccnc3n2)c1)c1ccccc1 | – | -23.2% [at 288 µM] |
| CCOc1ccc(-c2nn(-c3ccccc3)cc2/C=C2\SC(N)=NC2=O)cc1C | – | 46.8% [at 288 µM] |
| CN(C)c1ccc(C2CC(=O)C=C(Nc3ccccc3N)C2)cc1 (centres undefined) | 63.2 µM (active) | – |
| Nc1cccc2c1C(=O)N(C(=O)c1ccco1)C2=O | – | -17.4% |
| O=C(CCN1CCN(c2ccc([N+](=O)[O-])cc2)CC1)c1ccc(Cl)cc1 | – | -16.1% [at 288 µM] |
| Cn1c(=O)[nH]c(=O)c2c1nc(Br)n2CCSc1nc2ccccc2o1 | – | -7.1% [at 288 µM] |
| CCN1C(=O)c2ccccc2S(=O)(=O)c2ccc(C(=O)NCCCN(CC(C)C)CC(C)C)cc21 | – | 13% |
| Cc1cc(N2CCOCC2)nc2ccc(Cl)cc12 | – | 1.95% |
| CCC(C)C1NC(=O)C(CCNCS(=O)(=O)O)NC(=O)C(NC(=O)C(CCNCS(=O)(=O)O)NC(=O)C(NC(=O)C(CCNCS(=O)(=O)O)NC(=O)CCCCC(C)C)C(C)O)CCNC(=O)C(C(C)O)NC(=O)C(CCNCS(=O)(=O)O)NC(=O)C(CCNCS(=O)(=O)O)NC(=O)C(C(C)CC)NC1=O (centres undefined) | – | 12.3% |
| CC(=O)Nc1ccc(-c2cc3ccccc3o2)cc1 | – | 32.9% [at 288 µM] |
| CCCC(c1nnnn1Cc1ccco1)N1CCN(C2CCCC2)CC1 (centres undefined) | 79.4 µM (active) | – |
| Cc1ccccc1-c1n[nH]c(=S)n1C | – | -6.97% |

| SMILES | Potency | FP change, negative = inhibition |
| --- | --- | --- |
| COc1cc(O)c(C(=O)c2ccccc2)cc1O | – | -15.4% [at 288 µM] |
| CCCC(c1nnnn1Cc1cccs1)N1CCN(C2CCCC2)CC1 (centres undefined) | 112 µM (active) | – |
| CCc1ccc(CNC(=O)CCS(=O)(=O)Cc2ccccc2F)cc1 | – | 20.1% |
| CC1(C)CN=C(N2CCN(c3ncnc4sc5c(c34)CCCC5)CC2)S1 | 14.2 µM (active) | – |
| O=[N+]([O-])CC(c1ccccc1)P(=O)(c1ccccc1)c1ccccc1 (centres undefined) | – | 24.1% |
| CCOC(=O)N1CCN(Cc2nnc(-c3ccccc3C)o2)CC1 | – | 17.8% |
| CC(CC(=O)Nc1nc2ccccc2[nH]1)n1ccnc1 (centres undefined) | – | -14.1% |
| O=C(c1cc2c(=O)n3ccccc3nc2s1)N1CCOCC1 | – | -18.6% [at 288 µM] |
| CCOC(=O)C1CCN(CC(O)COCc2ccccc2)CC1 (centres undefined) | – | -20% [at 288 µM] |
| CCCNC(=O)c1ccc2c(=O)c(O)c(C)[nH]c2c1 | – | -5.15% |
| O=C(COC(=O)c1ccc(NS(=O)(=O)c2cccs2)cc1)Nc1nc2c(F)c(F)c(F)cc2s1 | 14.2 µM (active) | – |
| CC(=O)c1c(O)cc(O)cc1CC(=O)O | – | -19.4% |
| Cc1c(F)cccc1NS(=O)(=O)c1ccc2c(c1)c(C)cc(=O)n2C | – | -11.4% |
| COc1ccccc1C(=O)Nc1ccnn1C1CCN(CC2CC=CCC2)CC1 (centres undefined) | 126 µM (active) | – |
| COc1ccc(N(C(=O)c2ccncc2)S(=O)(=O)c2ccc(Cl)cc2)cc1 | – | 4.85% |
| CC(NC(=O)c1cnc2ccccc2n1)c1ccccc1 (centres undefined) | – | -13.3% [at 288 µM] |
| CC(=O)NC1C(=O)N(CCN2CCOCC2)c2ccc(C)cc21 (centres undefined) | 71 µM (active) | – |
